GAA inh: alpha-glucosidase (human) inhibition | P10253 | purified human GAA, 4-MU-alpha-glucoside fluorescence | Potency, µM (series often up to 76.9 µM), actives largely listed as inhibitors | 200,000 compounds, 0.005% hits | AID 1466
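Compounds are titrated up to 77 uM against 4 nM human enzyme. Substrate 4-methylumbelliferyl-alpha-D-pyranoside (400 uM) reacts 20 min at room temperature in pH 5.0 buffer; liberated 4-methylumbelliferone is read at 440 nm.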
aGlu spleen mod: inhibits or activates alpha-glucosidase in human spleen homogenate; Potency, µM (titrated, usually from 79.9 µM), usual class: inhibitors; P10253; human spleen homogenate, 4-MU-alpha-glucoside fluorescence; 240,000 compounds, 0.006% hits; AID 2112
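Human spleen homogenate (1 ug) incubated with compounds and 1 mM 4-methylumbelliferyl-alpha-D-glucopyranoside in pH 5.0 citrate/phosphate buffer, 37 C, 40 min. Stopped at pH 10; 4-MU fluorescence (Ex 365/Em 440 nm); AC50 by Hill fit.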
GLA inh pH 4.5: inhibitors of human alpha-galactosidase A at pH 4.5. P06280. purified enzyme, 4-MU-alpha-Gal fluorescence, pH 4.5. activity change, negative = inhibition, % at 105 µM. 230,000 tested, under 10 active. AID 1467
GAA glycogen mod: inhibitors or activators of human alpha-glucosidase glycogen cleavage; Potency, µM (titrated, usually from 76.4 µM), hits mostly inhibitors; 300,000 compounds, 0.38% hits; P10253; recombinant GAA, glycogen substrate, Amplex Red glucose oxidase fluorescence;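 further: the screen sought inhibitors and activators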
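Recombinant human enzyme (4 nM); glycogen substrate; 37 C, 40 min, pH 5.0. Readout: coupled glucose oxidase/Amplex Red fluorescence.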
GLA spleen mod: inhibitors or activators of human alpha-galactosidase in spleen homogenate | P06280 | human spleen homogenate, 4MU-alpha-Gal fluorescence, 40 min | Potency, µM (top dose mostly 80 µM), actives largely listed as inhibitors | 240,000 compounds, 0.008% hits | AID 2107
Target sequence (P06280 32-429 limits assumed): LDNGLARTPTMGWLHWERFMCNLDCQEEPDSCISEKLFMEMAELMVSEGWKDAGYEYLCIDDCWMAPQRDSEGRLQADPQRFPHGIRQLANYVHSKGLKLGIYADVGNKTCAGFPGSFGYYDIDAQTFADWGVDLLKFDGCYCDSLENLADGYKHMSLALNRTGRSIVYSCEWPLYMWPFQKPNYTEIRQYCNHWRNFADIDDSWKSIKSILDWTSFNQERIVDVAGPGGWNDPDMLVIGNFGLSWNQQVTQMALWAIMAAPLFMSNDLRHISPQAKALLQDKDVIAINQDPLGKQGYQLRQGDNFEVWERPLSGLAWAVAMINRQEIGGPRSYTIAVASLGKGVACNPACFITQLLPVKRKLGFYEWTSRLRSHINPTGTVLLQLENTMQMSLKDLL
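Fluorogenic readout (Ex 365/Em 440 nm) of 4-methylumbelliferone released from 1 mM 4-MU-alpha-galactoside by spleen homogenate, 40 min at 37C, pH 5.0. Data normalized to no-enzyme and enzyme controls; Hill-equation AC50 from compound titrations.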
Of the large screens only hits and unclear results are named; the others gave an inactive call; ! = not active in a repeat. Compounds with a hit are over-represented: about 0.4% of the library has one in this group of screens. The call rests on the fitted dose curve; in most records, active means well fitted curve in the direction sought with a large enough effect; inconclusive means small, poorly fitted or top-dose-only effect, or another doubt; inactive means no such curve, though single readings can be large; an effect the other way counts as inactive or inconclusive.

CCN(CC1CCCN(CCc2cccc(OC)c2)C1)C(=O)c1ccoc1 (stereo not given)	none (no result: GAA inh, aGlu spleen mod, GLA inh pH 4.5, GLA spleen mod)
COc1cc(/C=N/NC(=O)C(=O)/C=C2\NC(C)(C)Cc3ccccc32)ccc1O	GAA glycogen mod 35µM (no result: GAA inh)
CC1=NNC(=O)C1C(c1ccccc1)C1C(=O)NN=C1C (stereo not given)	GAA inh inconclusive, GAA glycogen mod 13µM
O=C(NNc1ccc(-c2csnn2)cc1)c1cc(Cl)cc(Cl)c1	GAA glycogen mod inconclusive (no result: GAA inh)
CCOC(=O)c1c(NC(=O)CN2C(=O)NC(C)(c3ccccc3)C2=O)sc(C)c1C (stereo not given)	none
Cc1c(Cl)cccc1NC(=O)CSc1nncn1-c1cccnc1	none (no result: GAA inh, aGlu spleen mod, GLA inh pH 4.5, GLA spleen mod)
CC1C(=O)NN=C1C(=O)N/N=C\c1ccc(O)cc1O (stereo not given)	none
Oc1ccc(/C=N/Nc2cccc3cccnc23)c(O)c1	GAA glycogen mod 25µM
CC1OC(OCC2OC(Oc3c(-c4ccc(O)cc4)oc4cc(O)cc(O)c4c3=O)C(O)C(O)C2O)C(O)C(O)C1O (stereo not given)	GAA glycogen mod inconclusive (no result: GAA inh)
COc1ccc(C(=O)CN2C(=O)c3ccccc3S2(=O)=O)cc1Br	none (no result: GAA inh, aGlu spleen mod, GLA inh pH 4.5, GLA spleen mod)
CN(C(=O)N1CCN(S(=O)(=O)c2ccccc2)CC1)c1ccccc1	GAA inh 35µM
Cc1cccc(NC(=S)N(C)C)c1C	none
C[C@@H]1O[C@@H](OC[C@H]2O[C@@H](Oc3c(-c4ccc(O)c(O)c4)oc4cc(O)cc(O)c4c3=O)[C@H](O)[C@@H](O)[C@@H]2O)[C@H](O)[C@H](O)[C@H]1O	GAA glycogen mod 3.2µM
Cc1cc(C(=O)NNc2ccc(C(C)C)cc2)n(C(C)(C)C)n1	GAA glycogen mod 28µM (no result: GAA inh)
COc1ccc(OC)c(N/C(C)=C/C(=O)c2ccncc2)c1	none (no result: GAA inh, aGlu spleen mod, GLA inh pH 4.5, GLA spleen mod)
COc1ccc(-c2nc3c(-c4ccc(Cl)cc4)cnn3cc2C)cc1F	none
C/C(=C\C(=O)c1ccncc1)Nc1ccccc1O	GAA glycogen mod 25µM
O=c1c(O[C@@H]2O[C@H](CO)[C@H](O)[C@H](O)[C@H]2O)c(-c2ccc(O)c(O)c2)oc2cc(O)cc(O)c12	aGlu spleen mod inconclusive, GAA glycogen mod 6.3µM, GLA spleen mod inconclusive
COc1c(-c2ccc(O)c(O)c2)oc2cc(O)cc(O)c2c1=O	GAA glycogen mod 35µM (no result: GAA inh)
Cc1nn(-c2ccccc2)c2[nH]c(=O)c(CNc3ccc(N4CCOCC4)cc3)cc12	GAA glycogen mod 20µM
Oc1ccc(/C=N/Nc2nccnc2Cl)c(O)c1	GAA glycogen mod 11µM
CN(C)c1nn(C(=O)Nc2ccc(Cl)cc2Cl)cc1-c1ccccc1	GAA inh inconclusive
Oc1ccc(Br)cc1/C=N/Nc1ncc(-c2ccccc2)cn1	none
CN(CC(=O)Nc1ccccc1Br)C(=O)c1ccc(COc2ccccc2)cc1	none (no result: GAA inh, aGlu spleen mod, GLA inh pH 4.5, GLA spleen mod)
Cc1cc(O)c(C)c2sc(N)nc12	none (no result: GAA inh, GLA inh pH 4.5, GAA glycogen mod)
O=C(NNc1ccc(-c2csnn2)cc1)c1ccccc1C(F)(F)F	GAA glycogen mod 9.9µM
O=S(=O)(N/N=C\c1ccc(-c2ccccc2Cl)o1)c1ccccc1	GAA glycogen mod 25µM
O=c1c(O)c(-c2ccccc2O)oc2cc(O)cc(O)c12	none (no result: GAA inh, GLA inh pH 4.5, GAA glycogen mod)
COc1ccc(C(=O)COC(=O)CN2CC(=O)Oc3ccccc32)cc1Br	GAA glycogen mod 3.1µM
Cc1ccc(Nc2c(-c3ccc(N(C)C)cc3)nc3ncccn23)cc1	none
Cc1ccc(-c2nc3ncccn3c2Nc2ccc3c(c2)OCO3)o1	GAA glycogen mod 10µM
CSc1ccccc1NC(=O)CN(C)CC(=O)NCc1ccccc1	aGlu spleen mod inconclusive, GLA spleen mod 35µM
Cc1ccc(Nc2c(-c3ccc(N4CCOCC4)cc3)nc3ncccn23)c(C)c1	GAA glycogen mod 32µM
CC(=O)NC(Cc1ccc(C)cc1)C(=O)NC1CCN(c2ncccc2[N+](=O)[O-])CC1 (stereo not given)	none
O=C(c1ccco1)N1CCN(S(=O)(=O)c2ccc3c(c2)OCCO3)CC1	none
CCCN1CCN(CCCNC(=O)c2cc3c(=O)n(CC)c4ccccc4c3s2)CC1	none (no result: GAA inh, aGlu spleen mod, GLA inh pH 4.5, GLA spleen mod)
Cc1ccc(Nc2c(-c3ccc(C)o3)nc3ncccn23)cc1	GAA glycogen mod inconclusive (no result: GAA inh)
Oc1ccc(-c2nc3ncccn3c2Nc2ccc3c(c2)OCO3)cc1	GAA glycogen mod 25µM
CC1=NNC(=O)C1C(c1cccc(O)c1)C(C#N)C#N (stereo not given)	none (no result: GAA inh)
C=CCOc1cccc(/C=C2\C(=O)N(Cc3ccc(C)cc3)C(C)=C2C(=O)OC)c1	none
CC(C)CC(=O)N1CCN(S(=O)(=O)c2ccccc2)CC1	GAA inh inconclusive
O=c1c(O)c(-c2ccc(O)cc2O)oc2cc(O)cc(O)c12	GAA glycogen mod 3.2µM
O=C(/C=C/c1ccc(O)c(O)c1)OC1C(O)CC(OC(=O)/C=C/c2ccc(O)c(O)c2)(C(=O)O)CC1O (stereo not given)	GAA glycogen mod 1.8µM
O=C(/C=C\c1ccc(O)c(O)c1)O[C@@H]1C[C@](O)(C(=O)O)C[C@@H](O)[C@@H]1O	none (no result: GAA inh, GAA glycogen mod)
Cc1cccc(N2CCN(C(=O)c3ccc4c(Cl)c5c(nc4c3)CCCC5)CC2C)c1 (stereo not given)	none (no result: GAA inh, aGlu spleen mod, GLA inh pH 4.5, GLA spleen mod)
Cc1cccc(Nc2cc(C)c3c(O)cccc3n2)c1C	GAA glycogen mod 10µM
Oc1ccc(/C=N/Nc2ncc(Br)cn2)c(O)c1	GAA glycogen mod 28µM
COc1cc(/C=N/NC(=O)C2(O)c3ccccc3-c3ccccc32)ccc1O	GAA glycogen mod inconclusive
Oc1ccc(N2CCN(C(c3cccs3)c3nnnn3CCc3ccccc3)CC2)cc1 (stereo not given)	GAA glycogen mod 28µM
O=c1[nH]ncc(N/N=C\c2ccc(O)cc2O)c1Cl	GAA glycogen mod 2.5µM
CCn1c(-c2ccccc2)csc1=Nc1ccc(O)cc1	GAA glycogen mod 13µM (no result: aGlu spleen mod)
Cn1c(SCC(=O)Nc2cccnc2)nnc1-c1ccccc1F	none
CCn1c(=O)cc(SCC(=O)NCCc2ccc(Cl)cc2)c2ccccc21	none (no result: GAA inh, aGlu spleen mod, GLA inh pH 4.5, GLA spleen mod)
COc1ccc(Cn2nnnc2C(c2cccs2)N2CCN(c3ccccc3)CC2)cc1 (stereo not given)	none
O=c1c(O[C@@H]2O[C@H](CO)[C@@H](O)[C@H](O)[C@H]2O)c(-c2ccc(O)c(O)c2)oc2cc(O)cc(O)c12	GAA glycogen mod 3.5µM
CCc1cccc(NC(=O)Nc2cccs2)c1	GAA glycogen mod 28µM
CCOC(=O)/C(=N\Nc1ccc(OC)cc1)c1csc(Nc2ccccc2)n1	GAA glycogen mod 25µM
Cc1cccc(C)c1Nc1c(-c2ccc(N3CCOCC3)cc2)nc2ncccn12	GAA glycogen mod 20µM!
COc1ccc(-c2nc3ncccn3c2Nc2ccccc2)cc1	GAA glycogen mod inconclusive
CCOC(=O)/C(=N/Nc1ccccc1)c1csc(Nc2ccccc2)n1	GAA glycogen mod inconclusive
CCOc1cc(/C=C2\C(=O)N(Cc3ccc(C)cc3)C(C)=C2C(=O)OC)ccc1O	GAA glycogen mod 18µM
Cc1cccc(CN2CCN(C3CCCC3)C(CCO)C2)n1 (stereo not given)	none
